uPA surface inh: qHTS for Inhibitors of Cell Surface uPA Generation. cell surface uPA generation assay, qHTS. Potency, µM (series often up to 38.3 µM), hits mostly inhibitors. hit rate 0.31% among 330,000. AID 540303, 2011; active means well fitted inhibition curve with a large enough effect; inconclusive means small, poorly fitted or top-dose-only effect; inactive means no such curve, though single readings can be large or run the other way; tested in mouse RAW 264.7 cells; further: nearly all actives have a fitted effect of over 55% in size
TGFb SMAD3 inh: qHTS for Inhibitors of TGF-b; hit rate 1.2% among 410,000; HepG2 CAGA-GFP TGF-b/SMAD3 reporter, GFP fluorescence, 18 h; TGF-beta stimulated, 500 pg/mL final; AID 588855, 2011; Potency, µM (highest dose often 46.1 µM), hits mostly inhibitors; further: nearly all actives have a fitted effect of over 65% in size
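Cell-based qHTS in HEPG2 carrying a CAGA-GFP Smad reporter; compounds added before 500 pg/mL final TGF-beta, 18 h incubation at 37 degrees C, GFP fluorescence quantified per cell by imaging cytometry.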
Giardia killer: Small Molecules that selectively kill Giardia lamblia: qHTS; Giardia lamblia trophozoite viability; activity change, % at 7.66 µM, hits read low; hit rate 0.15% among 340,000; AID 540267, 2011; in the data active means activity change below about -80%; inconclusive means between about -30% and that limit;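 further: parasites exposed to compound for two days anaerobically before the ATP read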
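Anaerobic 48 hrs incubation at 37 deg C of 100 trophozoites/well with test compounds; ATPLite 1-Step luminescence, 15-30 min RT, reports cellular ATP as viability.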
HepG2 tox-1: qHTS for Inhibitors of TGF-b: Cytotox Counterscreen; Potency, µM (highest dose often 46.1 µM), actives largely listed as cytotoxic; hit rate 0.76% among 410,000; HepG2 CAGA-GFP viability, ATP luminescence, 18 h; AID 588856, 2011
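CellTiter-Glo luminescence gave cytotoxicity after 18 hours at 37 degrees C. The cells were HepG2 CAGA-GFP in 1% FBS DMEM, stimulated with 500 pg/mL TGF-beta after compound addition. %Activity was normalised to no-cell wells (complete cell-killing) and DMSO (no toxicity), and curves were fitted and classified.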
ATXN2 expr inh: Primary qHTS for Inhibitors of ATXN expression. Potency, µM (highest dose often 57 µM), actives largely listed as inhibitors. HEK-293 ATXN2-luciferase reporter, luminescence, 24 h. AID 1745845, 2022. hit rate 0.72% among 360,000; further: nearly all actives have a fitted effect of over 55% in size
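ATXN2-luciferase reporter cells (luciferase flanked by upstream and downstream ATXN2 gene portions) were treated 24 h at 37 °C with compounds at up to 57 uM. SteadyGlo luminescence gave expression; GF-AFC fluorescence gave viability.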
S2 tox: Viability Counterscreen for Primary qHTS for Inhibitors of ATXN expression. S2 cells (HEK-293 line with an ATXN2-luciferase reporter) viability, CellTiter-Fluor protease fluorescence, 24 h. Potency, µM (top dose mostly 56.7 µM), most hits filed as cytotoxic. hit rate 0.49% among 400,000; further: nearly all actives have a fitted effect of over 40% in size
TGFb confirm: qHTS for Inhibitors of TGF-b: Confirmation of Cherry Picks. hit rate 63% among 1,600. AID 720534, 2013. Potency, µM (titrated, usually from 46.1 µM), usual class: inhibitors. HepG2 CAGA-GFP TGF-b reporter, GFP fluorescence, 18 h; cells stimulated with TGF-beta, 500 pg/mL. shares compounds with TGFb SMAD3 inh; further: nearly all actives have a fitted effect of over 65% in size
HepG2 tox-2: qHTS for Inhibitors of TGF-b: Cytotox Counterscreen for Cherry Picks. shares compounds with TGFb SMAD3 inh. HepG2 CAGA-GFP viability, ATP luminescence, 18 h; cells stimulated with TGF-beta, 500 pg/mL. Potency, µM (doses to about 46.1 µM), hits mostly inhibitors. hit rate 27% among 1,600. AID 720535, 2013; further: nearly all actives have a fitted effect of over 70% in size
TGFb CCL64 inh: qHTS for Inhibitors of TGF-b: CCL64 Cells Orthogonal Assay for Cherry Picks | shares compounds with TGFb SMAD3 inh | AID 720536, 2013 | hit rate 41% among 1,600 | CCL64 CAGA-GFP reporter, TGF-b stimulated, GFP fluorescence, 18 h | Potency, µM (top dose mostly 46.1 µM), hits mostly inhibitors; further: nearly all actives have a fitted effect of over 65% in size
COP TGFb inh: qHTS for Inhibitors of TGF-b: Hit Validation in HepG2 Cells using COP promoter | shares compounds with TGFb SMAD3 inh | HepG2 COP-GFP TGF-b reporter, GFP fluorescence, 18 h; cells stimulated by added recombinant TGF-beta | Potency, µM (titrated, usually from 46.1 µM), actives largely listed as inhibitors | hit rate 3% among 1,600 | AID 720537, 2013; further: nearly all actives have a fitted effect of over 70% in size
A number is an active result; 0 = inactive; ? = inconclusive; - = not tested or not shown. Rows were chosen to be rich in hits. Some 2.6% of all compounds tested hit in one or more screens of this group. Unless noted, the call rests on the fitted dose curve; in most records, active means well fitted curve in the direction sought with a large enough effect; inconclusive means small, poorly fitted or top-dose-only effect, or another doubt; inactive means no such curve, though single readings can be large; an effect the other way counts as inactive or inconclusive.

SMILES | uPA surface inh | TGFb SMAD3 inh | Giardia killer | HepG2 tox-1 | ATXN2 expr inh | S2 tox | TGFb confirm | HepG2 tox-2 | TGFb CCL64 inh | COP TGFb inh
CC[C@]12c3[nH]c4ccc(Cl)cc4c3CCN1C(=O)[C@@H](CC(=O)NCC13CC4CC(CC(C4)C1)C3)C[C@@H]2C(=O)N1CCN(C(=O)C2CC2)CC1 | ? | 10µM | 0 | 0 | 25µM | ? | 9.2µM | ? | 23µM | 0
N#CC1=C(N)CCC1 | - | 0 | - | 0 | - | - | - | - | - | -
CC(C(=O)c1ccccc1)[n+]1cccc(Cl)c1 (stereo not drawn) | - | 0 | - | 0 | - | - | - | - | - | -
COCC1CCCN(Cc2ccc3c(c2)CN(C(=O)c2cnn(C(C)C)c2)CCO3)C1 (stereo not drawn) | - | - | - | - | - | 0 | - | - | - | -
CCCCC(O)/C=C(C)/C=C/C=C/C(=O)N1CCCC1=O (stereo not drawn) | - | - | - | - | 0 | 0 | - | - | - | -
CC(=O)Nc1ccc(NC(=O)C(C)c2cccc(C(=O)c3ccccc3)c2)cc1 (stereo not drawn) | 0 | 0 | 0 | 0 | 0 | 0 | - | - | - | -
Cc1c(C(=O)N(C)C2CCOC2)sc2ncnc(NCc3ccc4c(c3)OCO4)c12 (stereo not drawn) | - | - | - | - | - | 0 | - | - | - | -
CC1(C)CC(C(=O)Nc2ccccc2)C(=O)O1 (stereo not drawn) | 0 | 0 | 0 | 0 | 0 | 0 | - | - | - | -
Brc1ccc(C=C2C=c3ccccc3=C2)cc1 | - | 0 | - | 0 | - | - | - | - | - | -
Cc1cccc(C)c1OCC(=O)Nc1oc(-c2ccccc2)c(-c2ccccc2)c1C#N | 0 | 13µM | 0 | 0 | 0 | 0 | ? | ? | ? | 0
C=CCn1c(CSCc2ccc(Cl)cc2)nnc1SCC(=O)NCc1ccccc1 | 0 | 8.9µM | 0 | 0 | 0 | ? | ? | 0 | 0 | 0
O=C(NC(c1ccccc1)c1ccc2ccccc2n1)C1CCN(CCOc2ccc(Cl)cc2)CC1 (stereo not drawn) | - | 7.08µM | - | 11.2µM | 28.2µM | 28.2µM | 6.51µM | 5.17µM | 3.66µM | ?
CC(=O)c1ccc2c(c1)N(Cc1ccc3ccccc3c1)C(=O)C(C)S2 (stereo not drawn) | - | 7.9µM | - | 0 | 0 | 0 | 21µM | 0 | 0 | 0
CN(C)c1ccc(/C=C2\C=Cc3ccccc32)cc1Cl | - | 0 | - | 0 | - | - | - | - | - | -
COC(=O)c1ccc(Oc2cc(C)nc(NCc3ccccc3)n2)cc1 | 0 | 0 | 0 | 0 | 0 | 0 | - | - | - | -
Cn1cnnc1Sc1ccc(CN2CCOc3ccc(C4=Cc5ccccc5CC4)cc3C2)o1 | - | - | - | - | - | 0 | - | - | - | -
COc1cc(/C=C/c2ccc(O)cc2)cc(OC)c1 | 0 | 0 | 0 | 0 | 0 | 0 | - | - | - | -
CCOC(=O)c1c(-c2cccs2)csc1N | 0 | ? | 0 | 0 | 0 | 0 | 0 | 0 | 0 | 0
Cc1ccc(NC(=O)c2nc(S(=O)(=O)Cc3ccccc3C)ncc2Cl)cc1C | 0 | 7.1µM | ? | 16µM | ? | ? | 3.3µM | 10µM | 3.7µM | ?
Cc1cc(C)nc(/N=C(\N)Nc2ccc(SC(F)F)cc2)n1 | ? | 8.9µM | 0 | 0 | - | 0 | 0 | ? | ? | 0

Screening data (PubChem)
